Drawing on the OligoGym collection, this text covers sensor-assay potency score (higher = more potent) for 21 sequences.
Note: reference of the scale not given here.

The first assay deals with HAX1. The experiment in a line: pooled miR-30 sensor sort-seq; sequence = guide strand. Conditions: shRNA.
Take TTATCGTGGAAACGTATCCCTC: the sensor-assay potency score (higher = more potent) is -1.22.

For the sequence ACTTCTTGCATCACTCTCCAAG, the sensor-assay potency score (higher = more potent) was -1.46.

TAGGACTGCTATCTGCTTCGTG: the sensor-assay potency score (higher = more potent) was found to be 0.298.

Take TTCACTATTCCACATATCCAAG: the sensor-assay potency score (higher = more potent) is -1.52.

Sequence TGCTATTGAAATCTCGTACTAG showed a sensor-assay potency score (higher = more potent) of 0.119.

In turn, TTACTGTAGTCTCTGTCCGGCC gave a sensor-assay potency score (higher = more potent) of -0.884.

The sequence TACTTAAGCATTGAGTCCCGAA had a sensor-assay potency score (higher = more potent) of -0.493.

Turning to TCACTGTCCACCACAGTCCGGC, the sensor-assay potency score (higher = more potent) was -0.474.

TATTGAAATCTCGTACTAGGTC displayed a sensor-assay potency score (higher = more potent) of -0.361.

With TTAGTGATCTTGGTCACAGAGA, the sensor-assay potency score (higher = more potent) is -0.982.

TACTAGGTCATCAAAGCCGAAG came in with a sensor-assay potency score (higher = more potent) of -1.1.

With TTGGTCACAGAGATGCTCTTGA, the sensor-assay potency score (higher = more potent) is 0.864.

A further assay deals with HBA1. The assay is described as above. The following applies: shRNA.
Consider AAAGACCACGGGGGTACGGGTG, for which the sensor-assay potency score (higher = more potent) is -1.54.

CAGGAAGGGGAGGAGGGGCTGG came in with a sensor-assay potency score (higher = more potent) of -1.95.

The sequence ACGGGGGTACGGGTGCAGGAAG showed a sensor-assay potency score (higher = more potent) of -2.14.

Take TACGGGTGCAGGAAGGGGAGGA: the sensor-assay potency score (higher = more potent) is -0.675.

The sequence AAGACCACGGGGGTACGGGTGC yielded a sensor-assay potency score (higher = more potent) of -0.867.

TCAAAGACCACGGGGGTACGGG gave a sensor-assay potency score (higher = more potent) of -0.714.

ACCACGGGGGTACGGGTGCAGG: the sensor-assay potency score (higher = more potent) was -2.46.

On to TTCAAAGACCACGGGGGTACGG, for which the sensor-assay potency score (higher = more potent) is -1.1.

As for AAGGGGCAAGAAGCATGGCCAC, the sensor-assay potency score (higher = more potent) was -1.79.
